{"source": "paper PMC7819943", "about": "“Rice protein-binding microarrays: a tool to detect cis-acting elements near promoter regions in rice”", "note": "Over roughly 68,000 sequences, “fluorescence intensity (a.u.)” has its median near 9,100; the highest 2% begin near 16,000. For the sample, the highest values were picked, then their nearest neighbours and some sequences at random.", "data": [{"molecular_target": "OsWRKY34 (Oryza sativa, UniProt Q0JBA9 1-250)", "sequence (Q0JBA9 entry or part of it)": "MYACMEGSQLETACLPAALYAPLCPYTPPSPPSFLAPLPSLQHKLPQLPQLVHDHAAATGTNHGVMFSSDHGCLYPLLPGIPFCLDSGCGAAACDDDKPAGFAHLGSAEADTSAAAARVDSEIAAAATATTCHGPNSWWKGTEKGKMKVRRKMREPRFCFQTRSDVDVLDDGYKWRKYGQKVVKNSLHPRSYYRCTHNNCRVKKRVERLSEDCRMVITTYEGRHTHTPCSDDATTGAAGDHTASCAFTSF", "test": "protein-binding microarray (RPBM); PBS, 2% BSA, 51.3 ng/ul salmon testes DNA, 50 uM zinc acetate, 200 nM TF, 25 C, 1 h; high values mean tight binding", "conditions": "protein: recombinant; tags: N-terminal polyhistidine and DsRed monomer fusion (pET32a); label: CyDye5-dUTP incorporated in the synthesized complementary strand; 3' TTTTT single-stranded linker to array surface; dsDNA, one strand shown", "how_it_was_run": "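A custom Agilent array was converted to double-stranded form by primer extension with Cy5-dUTP and blocked with 2% BSA. Protein at 200 nM in PBS with 2% BSA, salmon testes DNA and 50 µM zinc acetate was applied for 1 h at 25 °C, followed by washing. The proteins were polyhistidine–DsRed N-terminal fusions of transcription factors, expressed in E. coli BL21-CodonPlus and Ni–NTA-purified. The binding signal is per-feature fluorescence intensity (arbitrary units) from an Axon 4000B scanner.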", "values": [{"sequence": "ATGATACTAGCGGAGCTCACTACTTACTATTAGTCAATGTCGGAGTCACCTAGTGCAG", "binding signal": "8330 fluorescence intensity (a.u.)"}, {"sequence": "TGCCTAGATGAATACTGCATGTTTTTTTTTTGTTTGATTTCGGAGTCACCTAGTGCAG", "binding signal": "9620 fluorescence intensity (a.u.)"}, {"sequence": "CGTCGTTGACTTTTTTAAACATATTTGACCGTTCGTCTTACGGAGTCACCTAGTGCAG", "binding signal": "17100 fluorescence intensity (a.u.)"}, {"sequence": "TCCAGTTTTGGTCTGGGTGATGTGTCATGTTCTGATTGGCCGGAGTCACCTAGTGCAG", "binding signal": "8180 fluorescence intensity (a.u.)"}, {"sequence": "GTGGGAGTGGCGGTGTCGGGTCCGGAACGAAACGGCGGGGCGGAGTCACCTAGTGCAG", "binding signal": "10300 fluorescence intensity (a.u.)"}, {"sequence": "GTGATCCGGTGCCCTCTGACCCGCAACTTCCTTTTGGCACCGGAGTCACCTAGTGCAG", "binding signal": "8460 fluorescence intensity (a.u.)"}, {"sequence": "GTGGGAGAGGCCGGCCGAGGGGAGGAGAGGGGAGGGGTGCCGGAGTCACCTAGTGCAG", "binding signal": "10700 fluorescence intensity (a.u.)"}, {"sequence": "ACCTTTCCTTTCATCTCTTCCGCTGGTTTTGTGGGATATTCGGAGTCACCTAGTGCAG", "binding signal": "12800 fluorescence intensity (a.u.)"}, {"sequence": "AGCCAGCCCAAAAGCCACGCCGTCCACTCCATCTCCGCCTCGGAGTCACCTAGTGCAG", "binding signal": "8440 fluorescence intensity (a.u.)"}, {"sequence": "TCGTTACATGTTCTTTCATTCTCGTATTGCATTATCTGCTCGGAGTCACCTAGTGCAG", "binding signal": "9260 fluorescence intensity (a.u.)"}, {"sequence": "ATTTGCATGACATATATCATTACTACATTATTTTATATAGCGGAGTCACCTAGTGCAG", "binding signal": "8930 fluorescence intensity (a.u.)"}, {"sequence": "CCAATGATATGTGCCGAAGTTGTATTTATCGAGAGATATTCGGAGTCACCTAGTGCAG", "binding signal": "9850 fluorescence intensity (a.u.)"}, {"sequence": "ATCTTTGCCAAAATTTTTCTACTAGTATAATACTATCTCCCGGAGTCACCTAGTGCAG", "binding signal": "8420 fluorescence intensity (a.u.)"}, {"sequence": "TCGTCGGCGTCGCGTTCACGGCCGCCGTGGCCGTGGCCGTCGGAGTCACCTAGTGCAG", "binding signal": "16500 fluorescence intensity (a.u.)"}, {"sequence": "TGCTGCTACTACATGTGGTGTGGGTGGTATGGTAGGGCCCCGGAGTCACCTAGTGCAG", "binding signal": "9060 fluorescence intensity (a.u.)"}, {"sequence": "GTATTGAGGGCTTAATCGTGGTCGTGGGATATTATTTCATCGGAGTCACCTAGTGCAG", "binding signal": "8390 fluorescence intensity (a.u.)"}, {"sequence": "TACTACTGTACTACTCTCAGTCTCTCGGCTTCTAGACTAGCGGAGTCACCTAGTGCAG", "binding signal": "8600 fluorescence intensity (a.u.)"}, {"sequence": "GATTTGGTCTGGTTTGGTTGGAGGTTAGCTCGCCTCTGATCGGAGTCACCTAGTGCAG", "binding signal": "19400 fluorescence intensity (a.u.)"}, {"sequence": "TGGATTTGGCGGCGGCGGCGGCTTCGAGGGGAGGGGCTCTCGGAGTCACCTAGTGCAG", "binding signal": "15300 fluorescence intensity (a.u.)"}, {"sequence": "TTGGTCGCATTTCGGGTGGTGGTGGTGGTGGTGGTGGTGGCGGAGTCACCTAGTGCAG", "binding signal": "13200 fluorescence intensity (a.u.)"}, {"sequence": "TAACGATTTTTTTTTTGGGAGGGTGGGGATTTTTTTTTTCCGGAGTCACCTAGTGCAG", "binding signal": "24100 fluorescence intensity (a.u.)"}, {"sequence": "TAATGGAAGTGGTTTACGTCGCTTCTGTCAATAAACACACCGGAGTCACCTAGTGCAG", "binding signal": "48400 fluorescence intensity (a.u.)"}, {"sequence": "TGGGAGGGTTTCTGATCATCAGCTGTCCTCTTTACCGGCACGGAGTCACCTAGTGCAG", "binding signal": "11300 fluorescence intensity (a.u.)"}, {"sequence": "TTTTTATTCCACCGCTTTGTCGTTCTCGCAATCTCGCTGTCGGAGTCACCTAGTGCAG", "binding signal": "17700 fluorescence intensity (a.u.)"}, {"sequence": "TTCTACAGGAGTATCATCATCTTTGTGTTCTGGCTCCTGTCGGAGTCACCTAGTGCAG", "binding signal": "9040 fluorescence intensity (a.u.)"}, {"sequence": "CTCCGTTTTCACCCCTATGTATAGTTTATATGTAAATTGCCGGAGTCACCTAGTGCAG", "binding signal": "8830 fluorescence intensity (a.u.)"}, {"sequence": "TCCACCCATCCTCATCATTATCCTCTCTCTCCTCTCTCACCGGAGTCACCTAGTGCAG", "binding signal": "9640 fluorescence intensity (a.u.)"}, {"sequence": "TGCCTGGCACCGTCCCCATCGCCGGCCGCCTCCGCCTCCGCGGAGTCACCTAGTGCAG", "binding signal": "11300 fluorescence intensity (a.u.)"}, {"sequence": "ATTTGATGCCGTTGACTTTTTTAAATATGTTTAACCGTTCCGGAGTCACCTAGTGCAG", "binding signal": "33000 fluorescence intensity (a.u.)"}, {"sequence": "GCCACGAGTTCCACGGCCGCGGCGTCGTCGTCGTCGTCGTCGGAGTCACCTAGTGCAG", "binding signal": "8090 fluorescence intensity (a.u.)"}, {"sequence": "GCTTCACCTTCGGCTTCGACTTCGGCTTCGTTTCCTCTTCCGGAGTCACCTAGTGCAG", "binding signal": "18600 fluorescence intensity (a.u.)"}, {"sequence": "AGTAGAGTATTTTTTTTTCTTTTTTGATTGATGGTGATAACGGAGTCACCTAGTGCAG", "binding signal": "8320 fluorescence intensity (a.u.)"}, {"sequence": "CTGATTCATTATACTAGGAGGGGTGGGAGGGAGGGAGTACCGGAGTCACCTAGTGCAG", "binding signal": "18800 fluorescence intensity (a.u.)"}, {"sequence": "ATATATATATATATATATATATATATGCAGCAACAGGGCCCGGAGTCACCTAGTGCAG", "binding signal": "17400 fluorescence intensity (a.u.)"}, {"sequence": "GAACAACAACATGCCGCACGTGCGTATATATATATATATCCGGAGTCACCTAGTGCAG", "binding signal": "10800 fluorescence intensity (a.u.)"}, {"sequence": "CGTCGGTAGGGAGGAGGAGGAGGAGGAGGTGGTGGTGGTGCGGAGTCACCTAGTGCAG", "binding signal": "12000 fluorescence intensity (a.u.)"}, {"sequence": "GGCGGGCGCGGTGGAGGCGGGGAGGAAGGGGAGCGGAGGTCGGAGTCACCTAGTGCAG", "binding signal": "9390 fluorescence intensity (a.u.)"}, {"sequence": "TGCTGTCGTATACTAGAAGCTGATGCTTTTCTTGCTTAGTCGGAGTCACCTAGTGCAG", "binding signal": "8940 fluorescence intensity (a.u.)"}, {"sequence": "GGAATCTGGGAGGTGGGTGGGCCCCACGGCGGAGACTCCGCGGAGTCACCTAGTGCAG", "binding signal": "17200 fluorescence intensity (a.u.)"}, {"sequence": "GCACCCACAGTTCCATGAGACACATAGAAGTTTTACACAACGGAGTCACCTAGTGCAG", "binding signal": "10600 fluorescence intensity (a.u.)"}, {"sequence": "GGCGGGAGGCGCGGGCGGCGAGGTGCTCCTCTTCTCTCTCCGGAGTCACCTAGTGCAG", "binding signal": "9060 fluorescence intensity (a.u.)"}, {"sequence": "GTGCTCTCTGCTGGCTGCGACGCCATATATGCCTTTCTTCCGGAGTCACCTAGTGCAG", "binding signal": "8720 fluorescence intensity (a.u.)"}, {"sequence": "AGAATTACTGCTGCTTTATTTACTTTTCTTCCATTGGTTTCGGAGTCACCTAGTGCAG", "binding signal": "13000 fluorescence intensity (a.u.)"}, {"sequence": "GTATCAGTGTATAAGTTTGAGCACCATTTTTCCATGATCTCGGAGTCACCTAGTGCAG", "binding signal": "9200 fluorescence intensity (a.u.)"}, {"sequence": "ATTCAGTGGATCCTGCTGCTCAAACTTTGCTGACTGAATTCGGAGTCACCTAGTGCAG", "binding signal": "8820 fluorescence intensity (a.u.)"}, {"sequence": "CTGCTGCCGCCGCCTCCTGGCCGCCGCCGCGGCGAGCGCGCGGAGTCACCTAGTGCAG", "binding signal": "8280 fluorescence intensity (a.u.)"}, {"sequence": "TAACTGCGTTGACATGTCGCCTTGCTATACTCACATTCTTCGGAGTCACCTAGTGCAG", "binding signal": "9470 fluorescence intensity (a.u.)"}]}]}
